Compounds without any hit were thinned out: in the full panel of roughly 83,000, 20% have a hit.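 Cells were grown in 96-well plates and exposed to the test compound at a single concentration for 48 hours; results are reported as percent growth, with values below 10 considered active.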 Activity calls are given as the source filed them.
Each compound was assayed on SK-MEL-2 melanoma (assay: NCI-60 one-dose screen, 48 h (100 = growth as untreated, 0 = no growth, -100 = all killed)). Conditions: 10 µM unless noted.

SMILES | growth
C[C@H]1C=C(C[C@@H](O)CCCCCCCCCC[C@@H](O)[C@H]2CCC(=O)O2)C(=O)O1 | 80.2% (inactive)
S=c1ssnc1-c1ccccn1 | 31.6% (inactive)
CC1(C)N=C(N)N=C(N)N1c1cccc(CCCCc2ccccc2)c1 | 7.3% (active)
O=[N+]([O-])c1cccc2cc(S(=O)(=O)O)ccc12 | 101% (inactive)
CCOc1cccc(Nc2nc(N)nc3[nH]c4ccc(O)cc4c23)c1 | 90.2% (inactive)
NN=C(c1ccc(Cl)cc1)c1ccc(Cl)cc1 | 121% (inactive)
O=C(N/N=C1\SCC(=O)N1c1ccccc1)c1cc(-c2cc3ccccc3o2)nn1-c1ccccc1 | 103% (inactive)
COc1ccc(N)c(S)c1 | 108% (inactive)
Nn1c(SCC(=O)Nc2cc(Cl)c(Cl)cc2Cl)nnc1-c1cc(F)c(Cl)cc1Cl | 87.3% (inactive)
COc1cc(-c2nc3sc(C)cn3c2/C=C2\C(=O)Nc3ccccc32)c(Br)c(OC)c1OC | 74.3% (inactive)
CC(=S)Nc1ccccc1 | 97.3% (inactive)
O=C(Nc1ccc(Cl)c(Cl)c1)Nc1ccc(Cl)c([N+](=O)[O-])c1 | -43.4% (active)
CCOC(=O)C(C)(CSSCC(C)(NC(=O)c1ccc2ccccc2c1)C(=O)OCC)NC(=O)c1ccc2ccccc2c1 (configuration not stated) | 107% (inactive)
O=C(NC(=S)Nc1ccc(Cl)cc1)c1ccccc1 | 108% (inactive)
CSc1nc(N)nc2c1ncn2C | 92.3% (inactive)
O=C(O)c1cc2ccccc2cc1Nc1ccccc1 | 99.2% (inactive)
O=C1CN(CCN2CC(=O)NC(=O)C2)CC(=O)N1 | 113% (inactive)
c1nc(SC2=NCCN2)c2[nH]cnc2n1 | 38.8% (inactive)
O=C(C[n+]1cccc(Br)c1)c1ccc2c(c1)CCCC2 | 102% (inactive)
NS(=O)(=O)c1ccc(-n2nc(-c3ccc(Cl)cc3)ccc2=O)cc1 | 86.1% (inactive)
O=[N+]([O-])c1ccc(NS(=O)(=O)c2ccccc2)c2ccccc12 | 12.1% (inactive)
CCC1S/C(=N\N=C(/C)c2cccs2)N(c2ccccc2)C1=O (configuration not stated) | 141% (inactive)
Cc1cc(NCCN(C(C)C)C(C)C)nc(/N=C(\N)Nc2ccc(Cl)c(C(F)(F)F)c2)n1 | -89.4% (active)
C=CCn1c(SCC(=O)Nc2ccc(/C(C)=N\O)cc2)nnc1-c1cc(-c2ccc(OC)cc2)nc2ccccc12 | 22.3% (inactive)

These compounds were tested on EKVX NSCLC in the same assay as above. Conditions: 10 µM unless noted.

SMILES | growth
COc1ccc(-c2cc(-c3nnc(SC/C(=N\O)c4ccccc4)n3-c3ccccc3)c3ccccc3n2)cc1 | 103% (inactive)
Cc1cc2c(cc1C)N(C(=O)CCl)CCN2C(=O)CCl | -23% (active)
COc1cc(-c2nc3ccccc3s2)ccc1OCc1nc2n(n1)S(=O)(=O)c1ccccc1N2C | 53.6% (inactive)
O=C(Cn1c2ccccc2c2ccncc21)N/N=C\c1ccc2ccccc2c1 | 55.8% (inactive)
COc1cc2ncnc(Oc3ccc(NC(=O)Nc4ccc(CN5CCOCC5)c(C(F)(F)F)c4)c4ccccc34)c2cc1OC | 16% (inactive)
COc1cc(NC(C)CCCN2C(=O)c3ccccc3C2=O)c2nccc(C)c2c1OC (configuration not stated) | 98.4% (inactive)
Cc1ccc2c(c1)Nc1ccc(C)cc1C2(C)C | 87.8% (inactive)
Cc1ccc(-c2cc(-c3nnc(SCC(=O)c4ccccc4)o3)c3ccccc3n2)cc1 | 83.4% (inactive)
COc1ccccc1N1CCN(CC(O)COc2c(Br)c(Br)c(Br)c3c2OC(C)(C)C3)CC1 (configuration not stated) | 117% (inactive)
Fc1ccc(/C=N/n2c(-c3cc(Cl)cc(Cl)c3Cl)nn(CNc3ccc(Cl)nn3)c2=S)cc1 | 104% (inactive)
Nc1nc(Nc2ccc(OCc3cccc(F)c3)cc2)c2c(n1)[nH]c1ccc(O)cc12 | 10.5% (inactive)
N#CC(C#N)=C(C#N)c1c[nH]c2ccccc12 | 73% (inactive)
FC(F)(F)c1cn(CC2CNC2)c2ncnc(Cl)c12 | 109% (inactive)
Cc1cc(N2CCOCC2)nc(N(CCNc2ccnc3cc(Cl)ccc23)Cc2ccco2)n1 | 56.7% (inactive)
C[C@H]1C=C(C[C@@H](O)CCCCCCCCCC[C@@H](O)[C@H]2CCC(=O)O2)C(=O)O1 | 91% (inactive)
S=c1ssnc1-c1ccccn1 | 65.2% (inactive)
CC1(C)N=C(N)N=C(N)N1c1cccc(CCCCc2ccccc2)c1 | 7.11% (active)
O=[N+]([O-])c1cccc2cc(S(=O)(=O)O)ccc12 | 96.2% (inactive)
CCOc1cccc(Nc2nc(N)nc3[nH]c4ccc(O)cc4c23)c1 | 27.8% (inactive)

SMILES | growth
NN=C(c1ccc(Cl)cc1)c1ccc(Cl)cc1 | 108% (inactive)
O=C(N/N=C1\SCC(=O)N1c1ccccc1)c1cc(-c2cc3ccccc3o2)nn1-c1ccccc1 | 96.7% (inactive)
COc1ccc(N)c(S)c1 | 91.7% (inactive)
Nn1c(SCC(=O)Nc2cc(Cl)c(Cl)cc2Cl)nnc1-c1cc(F)c(Cl)cc1Cl | 66.5% (inactive)
COc1cc(-c2nc3sc(C)cn3c2/C=C2\C(=O)Nc3ccccc32)c(Br)c(OC)c1OC | 31.5% (inactive)
CC(=S)Nc1ccccc1 | 87.3% (inactive)
O=C(Nc1ccc(Cl)c(Cl)c1)Nc1ccc(Cl)c([N+](=O)[O-])c1 | 4.27% (active)
CCOC(=O)C(C)(CSSCC(C)(NC(=O)c1ccc2ccccc2c1)C(=O)OCC)NC(=O)c1ccc2ccccc2c1 (configuration not stated) | 90.3% (inactive)
O=C(NC(=S)Nc1ccc(Cl)cc1)c1ccccc1 | 78.7% (inactive)
CSc1nc(N)nc2c1ncn2C | 94.2% (inactive)
O=C(O)c1cc2ccccc2cc1Nc1ccccc1 | 97.6% (inactive)
O=C1CN(CCN2CC(=O)NC(=O)C2)CC(=O)N1 | 84.4% (inactive)
c1nc(SC2=NCCN2)c2[nH]cnc2n1 | 88.7% (inactive)
O=C(C[n+]1cccc(Br)c1)c1ccc2c(c1)CCCC2 | 94.8% (inactive)
NS(=O)(=O)c1ccc(-n2nc(-c3ccc(Cl)cc3)ccc2=O)cc1 | 99.7% (inactive)
O=[N+]([O-])c1ccc(NS(=O)(=O)c2ccccc2)c2ccccc12 | 38.2% (inactive)
CCC1S/C(=N\N=C(/C)c2cccs2)N(c2ccccc2)C1=O (configuration not stated) | 105% (inactive)
Cc1cc(NCCN(C(C)C)C(C)C)nc(/N=C(\N)Nc2ccc(Cl)c(C(F)(F)F)c2)n1 | -17.5% (active)
C=CCn1c(SCC(=O)Nc2ccc(/C(C)=N\O)cc2)nnc1-c1cc(-c2ccc(OC)cc2)nc2ccccc12 | 42.5% (inactive)

From PubChem BioAssay (NCI)
